Sampled rows, rich in hits. Any-hit rate of the full collection: about 21%.
RORg inh: inhibitors of mouse ROR gamma transcriptional activity | P51450 | Drosophila S2 Gal4-RORgamma UAS-luciferase reporter, 20 h | Potency, µM (top dose mostly 53.6 µM), inactives show at the highest dose activity change, negative = inhibition, actives largely listed as inhibitors | hit rate 5.4% among 310,000; further: potency means the concentration at half of the fitted maximal effect; nearly all actives have a fitted effect of over 60% in size
Target sequence (P51450 whole entry, looked up, the tested form may be a part): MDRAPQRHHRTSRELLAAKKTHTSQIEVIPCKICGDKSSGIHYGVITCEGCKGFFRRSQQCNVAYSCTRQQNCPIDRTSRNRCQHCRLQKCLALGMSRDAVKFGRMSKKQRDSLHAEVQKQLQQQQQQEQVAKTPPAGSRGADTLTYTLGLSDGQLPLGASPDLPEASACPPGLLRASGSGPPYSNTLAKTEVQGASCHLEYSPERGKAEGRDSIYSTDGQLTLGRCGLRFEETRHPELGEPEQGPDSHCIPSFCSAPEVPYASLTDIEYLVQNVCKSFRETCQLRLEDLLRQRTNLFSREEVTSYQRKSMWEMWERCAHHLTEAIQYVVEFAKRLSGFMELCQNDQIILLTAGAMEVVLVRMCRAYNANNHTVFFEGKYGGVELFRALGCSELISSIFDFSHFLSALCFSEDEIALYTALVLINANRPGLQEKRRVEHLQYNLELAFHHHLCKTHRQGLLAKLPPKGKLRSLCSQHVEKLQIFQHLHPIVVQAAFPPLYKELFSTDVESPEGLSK
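Using a luciferase readout, inhibitors were identified by reduced reporter activity in Drosophila cells coexpressing a copper-inducible Gal4–ROR gamma fusion and UAS-driven Photinus luciferase, incubated 20 hr after 700 uM copper sulfate.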
ELG1 DNA repair: ELG1-dependent DNA repair inhibition; HEK293T ELG1-luciferase reporter, luminescence, 16 h; DNA damage induced by 5-fluorouridine; Potency, µM (top dose mostly 46.1 µM), for inactives: at the highest dose activity change, negative = inhibition, actives largely listed as inhibitors; hit rate 2.3% among 330,000; further: potency means the concentration at half of the fitted maximal effect; nearly all actives have a fitted effect of over 55% in size
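Cells (2,000 per well) received 5-fluorouridine plus test compound or DMSO and were incubated 16 hr at 37 °C, 5% CO2. Luciferase activity was read by luminescence 30 min after ONE-Glo addition; signal suppression marked inhibition of damage-induced ELG1 function.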
Gal4-VP16 FLuc: inhibits Gal4-VP16 luciferase reporter, ROR gamma counter-screen. Drosophila S2 Gal4-VP16 UAS-luciferase, luminescence, 20 h. Potency, µM (doses to about 53.6 µM), inactives show at the top dose activity, negative = inhibition, most hits filed as inhibitors. hit rate 3.5% among 310,000. AID 2546;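 further: Gal4-VP16 expression switched on by copper sulfate through the metallothionein promoter; potency means the concentration at half of the fitted maximal effect; nearly all actives have a fitted effect of over 50% in size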
DT40 TDP1 CPT: DT40-hTDP1 cell growth loss with CPT; chicken DT40 Tdp1-/-;hTDP1 cells + 20 nM CPT, ATP luminescence, 48 h; hit rate 12% among 420,000; AID 686979; Potency, µM (highest dose often 46.2 µM), for inactives: at the highest dose activity change, negative = growth inhibition, usual class: inhibitors; further: potency means the concentration at half of the fitted maximal effect; nearly all actives have a fitted effect of over 55% in size
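Chicken DT40 Tdp1-/- cells complemented with human TDP1, 400 cells/well, exposed to compounds plus 20 nM camptothecin for at least 48 h at 37 C; viability read as ATP content by CellTiter-Glo luminescence.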
TDP1 cell noCPT: qHTS for Inhibitors of human tyrosyl-DNA phosphodiesterase 1 (TDP1): qHTS in cells in absence of CPT; DT40 Tdp1-/- hTDP1 cells, no CPT, ATP luminescence, 48 h; Potency, µM (series often up to 46.2 µM), for the others: top-dose activity change, negative = growth inhibition, actives largely listed as inhibitors; hit rate 15% among 420,000; AID 686978, 2013; further: potency means the concentration at half of the fitted maximal effect; nearly all actives have a fitted effect of over 55% in size
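Stably hTDP1-transfected Tdp1-null chicken DT40 cells were treated with library compounds minus camptothecin and grown for at least 48 hr at 37 °C, after which cellular ATP was quantified by luminescence.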
IL1B secr inh: inflammasome signaling inhibition, IL-1 beta readout; THP-1 LPS/ATP IL-1B secretion, AlphaLISA, 16 h; hits give low values; activity change, % at 57.5 µM; hit rate 4.7% among 360,000; AID 743279; in the data active means activity change below about -50%; inconclusive means mostly about -30% to -49%
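Secreted IL-1B measured by AlphaLISA bead assay after 16 h compound exposure of THP-1 cells; compounds (final up to 57.5 uM) added 1 h before LPS (250 ng/mL) and ATP (1.25 mM) stimulation; lower signal means less secretion.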
* = called active by the depositor; ? = inconclusive; . = not tested or not shown; [ ] = dose if it differs, or a comment. Unless noted, the call rests on the fitted dose curve; in most records, active means well fitted curve in the direction sought with a large enough effect; inconclusive means small, poorly fitted or top-dose-only effect, or another doubt; inactive means no such curve, though single readings can be large; an effect the other way counts as inactive or inconclusive. On the % scale 0 is the no-effect control and ±100 the full control effect.

SMILES	RORg inh	ELG1 DNA repair	Gal4-VP16 FLuc	DT40 TDP1 CPT	TDP1 cell noCPT	IL1B secr inh
O=C(CSc1nc(O)c(Cc2ccccc2)c(=O)[nH]1)c1ccccc1	11%	?	?	?	2.1µM*	3
COc1ccccc1C(=O)N[C@@H]1c2ccccc2C2(CCN(Cc3ccc4c(c3)OCO4)CC2)[C@H]1O	.	.	.	-5%[9.04 µM]	?	.
C#CCNC(=O)C1=C[C@@H](c2csc3ccccc23)C[C@@H](OCc2ccc(CO)cc2)O1	?	?	8%	16µM*	?	0
Nc1nonc1C(=O)NCCNCc1cc(Br)ccc1OCc1ccc(F)cc1	-37%	-10%	13µM*	10µM*	10µM*	-65*
CC[C@]12c3[nH]c4cc(-c5ccco5)ccc4c3CCN1C(=O)[C@@H](CC(=O)NCCN1CCOCC1)C[C@@H]2C(=O)N1CCN(C(=O)c2ccco2)CC1	.	24%	.	-13%	-16%	-1
Oc1c(N=NC(=S)Nc2ccccc2F)c2ccccc2n1Cc1ccccc1	2.8µM*	8.2µM*	3.5µM*	7.3µM*	5.8µM*	-8
Cc1cc(Cl)ccc1OCC(=O)N/N=C1\CCCc2ccccc21	11%	-8%	-7%	-18%	?	-7
C/C(=N\OC(=O)c1c(-c2ccccc2Cl)noc1C)c1ccncc1	-24%	2%	-7%	16%	-4%	-145*
CCCOC(=O)c1cccc(NC(=O)COc2ccc([N+](=O)[O-])cc2)c1	36%	?	?	18µM*	23µM*	-8
COC(=O)C(CCSC)NS(=O)(=O)c1ccccc1Br (stereo unspecified)	0%	.	-9%	.	.	.
CCN(CC)CCN(C(=O)c1ccc2c(c1)OCCO2)c1nc2cc3c(cc2s1)OCO3	25%	-1%	0%	-25%	-15%	-28
COc1ccc(OCC(O)CN2CCN(CC(O)COc3ccc(OC)cc3)CC2)cc1 (stereo unspecified)	-23%	-17%	3%	-8%	4%	-5
CC[C@@H](C(=O)n1nc(C)cc1C)[C@H](NS(=O)(=O)c1ccc(C)cc1)c1ccccc1	21%	-10%	2%	?	21µM*	5
O=C(/C(=C\c1ccccc1)c1nc2ccccc2[nH]1)c1ccc(Cl)cc1	?	?	?	7.3µM*	6.5µM*	-100*
Cc1cc(C(=O)COC(=O)c2ccc[nH]c2=O)c(C)n1-c1ccccc1	13µM*	?	0.45µM*	-22%	-26%	0
O=S(=O)(NCc1ccco1)c1cnc(Cl)c(Br)c1	8%	?	5%	-4%	5%	.
COc1ccc(OC)c(CN2C(=O)CCC2(C)c2nnnn2-c2c(C)cccc2C)c1 (stereo unspecified)	.	.	.	?	-29%	-5
COc1ccc(OC)c(N(C(=O)c2snc(C(N)=O)c2N)C(C(=O)NCc2ccccc2)c2ccc(O)cc2)c1 (stereo unspecified)	16%	9%	-15%	?	?	-79*
Cc1csc(NC(=O)c2cc3c(C)nn(Cc4ccccc4Cl)c3s2)n1	?	?	?	?	16µM*	6
c1ccc(-c2oc3ncnc(NCCN4CCOCC4)c3c2-c2ccccc2)cc1	-9%	?	-4%	?	?	-82*
O=C(Cn1cc(C(=O)C2CC2)c2ccccc21)NCc1ccc2c(c1)OCO2	?	-4%	-2%	?	?	-29
CCc1cc2c(C)ccc(C)c2nc1SCC(=O)Nc1c[nH]c(=O)[nH]c1=O	-12%	18%	-3%	?	12µM*	71
CN(C)c1ncc(C(=O)NCc2ccccc2Cl)cn1	.	.	.	-5%	-3%	.
Cc1cc(C)nc(NS(=O)(=O)c2ccc(N=Cc3c(C)[nH]n(-c4ccccc4)c3=O)cc2)n1	3%	18%	-1%	21µM*	?	4
OCc1nc2ccccc2n1CC(O)COc1ccccc1 (stereo unspecified)	-11%	0%	0%	-16%	-15%	-23
SMILES	RORg inh	ELG1 DNA repair	Gal4-VP16 FLuc	DT40 TDP1 CPT	TDP1 cell noCPT	IL1B secr inh
CCCCC(CC)COC(=O)C(C#N)=C(c1ccccc1)c1ccccc1 (stereo unspecified)	?	1%	-15%	?	18µM*	8
Cc1cn(CC(=O)N(C)Cc2ccco2)c(=O)[nH]c1=O	.	.	.	-6%	-6%	17
Cc1ccc(/C=C2/Sc3ccccc3N(CC(=O)NCCCOC(C)C)C2=O)cc1	42%	?	-14%	?	?	?
COc1ccc(S(=O)(=O)NCc2cccn2Cc2cc(C)ccc2C)cc1OC	.	.	.	-30%	?	.
CC(C)(C)c1cc(OS(C)(=O)=O)ccc1O	21%	-5%	?	7%	?	13
COc1ccc(N2C(=O)c3ccccc3NC(=O)C2C(=O)Nc2ccc(N3CCOCC3)cc2)cc1 (stereo unspecified)	.	.	.	?	?	-20
Cc1cccc(-n2ncc(C(=O)NC3CCCC3)c2C2CCN(C(=O)OC(C)(C)C)CC2)c1	4%	-14%	20%	?	?	4
O=C1CSc2nc3ccccc3n21	8%	14%	-15%	-11%	1%	0
COC(=O)N1CC=CC1(C)C(=O)O (stereo unspecified)	-5%	.	4%	.	.	.
Cc1ccc(CCNC(=O)CCn2c(=O)c3cccn3c3ccc(F)cc32)cc1	36%	-4%	2%	?	18µM*	-18
O=C(CCNS(=O)(=O)c1ccc(Br)cc1)N1CCN(c2ccccc2O)CC1	.	-15%	.	?	?	-16
CCOC(=O)c1c(C)oc(NC(=O)COc2ccc(Cl)cc2C)c1C#N	-7%	21µM*	-2%	0%	2%	21
Cc1ccnc(NC(c2ccsc2)c2ccc3ccc(C)nc3c2O)c1 (stereo unspecified)	5µM*	-5%	?	23%	?	-84*
COCc1nnc(NC(=O)c2ccc(S(=O)(=O)N(C)C3CCCCC3)cc2)o1	1.6µM*	-14%	4.5µM*	?	?	25
CC(=O)c1ccc(NC(=S)NCCc2ccc(S(N)(=O)=O)cc2)cc1	?	17%	-12%	-26%	?	-25
COc1ccc(NC(=O)Nc2nnc([C@@H]3C[C@H](O)[C@@H](CO)O3)s2)cc1	.	.	.	-13%	-5%	39
O=C(CC(O)(c1ccccc1)c1ccccc1)Nc1ccccn1	.	.	.	15µM*	?	21
COC(=O)[C@]12CCCCC=C1N(CCC1=CCCCC1)C(=O)[C@H](CC(=O)NCCCN1CCCC1=O)C2	.	.	.	?	?	8
O=C(Cn1c(CO)nc2ccccc21)NC1CCCCCC1	27%	10%	-3%	.	.	.

Screening data deposited in PubChem by National Center for Advancing Translational Sciences (NCATS).
